# From paper PMC7819943, “Rice protein-binding microarrays: a tool to detect cis-acting elements near promoter regions in rice”
# The full ranking holds about 68,000 sequences; the median of “fluorescence intensity (a.u.)” is about 9,100, and the highest 2% start at about 16,000. The sample holds the highest values, similar sequences and a random draw of the others, so the mix is not that of the screen.
# Target: OsWRKY34 (Oryza sativa, UniProt Q0JBA9 1-250)
# Assay: protein-binding microarray (RPBM); PBS, 2% BSA, 51.3 ng/ul salmon testes DNA, 50 uM zinc acetate, 200 nM TF, 25 C, 1 h; high values mean tight binding
# Details: protein: recombinant; tags: N-terminal polyhistidine and DsRed monomer fusion (pET32a); label: CyDye5-dUTP incorporated in the synthesized complementary strand; 3' TTTTT single-stranded linker to array surface; dsDNA, one strand shown
# Procedure, shortened: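 Binding signal here means per-feature fluorescence intensity in arbitrary units. The values were read on an Axon 4000B scanner after a custom Agilent array, double-stranded by primer extension with Cy5-dUTP, was incubated with 200 nM protein at 25 °C for 1 h in PBS with 2% BSA, salmon testes DNA and 50 µM zinc acetate, then washed. The proteins were transcription factors with an N-terminal polyhistidine tag and DsRed, expressed in E. coli BL21-CodonPlus and purified on Ni–NTA.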
# Sequence of OsWRKY34 (Q0JBA9 entry or part of it): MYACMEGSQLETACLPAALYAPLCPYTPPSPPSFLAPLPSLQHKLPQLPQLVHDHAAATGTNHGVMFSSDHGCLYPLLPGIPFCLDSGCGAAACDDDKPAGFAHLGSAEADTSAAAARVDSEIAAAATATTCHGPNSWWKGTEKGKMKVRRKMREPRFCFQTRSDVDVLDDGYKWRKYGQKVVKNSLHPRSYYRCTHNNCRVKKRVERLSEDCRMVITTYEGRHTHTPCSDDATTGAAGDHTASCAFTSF
row,Sequence,binding signal
1,AAGCTTTGACTTTTTTTTGTCAAATTTTTTAAGTTTGATTCGGAGTCACCTAGTGCAG,20400 fluorescence intensity (a.u.)
2,ATTTTGCATGGGGCATGTGTGAAGTGTCCTACTAAATTTTCGGAGTCACCTAGTGCAG,9350 fluorescence intensity (a.u.)
3,ATAAATGACGCCGTTGATTTTTTCTCACATGTTTGACCATCGGAGTCACCTAGTGCAG,10500 fluorescence intensity (a.u.)
4,TATATGTAAGCTACTTTTGTCCTATACATAAATTACTTTTCGGAGTCACCTAGTGCAG,8580 fluorescence intensity (a.u.)
5,CTCTCTCTCTGCTGCTGCTCTCTAATCAGTAACCAGTAGTCGGAGTCACCTAGTGCAG,9580 fluorescence intensity (a.u.)
6,ATTATACGTTAATGGCTTTCTCGTTTTGTATACGCTGATTCGGAGTCACCTAGTGCAG,9600 fluorescence intensity (a.u.)
7,TGCAGTGCGGCGTCACCTATCTCGTGGGCGCTTTCTTAGACGGAGTCACCTAGTGCAG,9080 fluorescence intensity (a.u.)
8,CCAACTCCGAACGCCTCTTCTTCTCCTCACCGCCGCCGAACGGAGTCACCTAGTGCAG,9650 fluorescence intensity (a.u.)
9,GTGTTGGTGGCTCTGGCTGCGTCGACGTGCGCAGGGCGTTCGGAGTCACCTAGTGCAG,8050 fluorescence intensity (a.u.)
10,TTACACTGTTCATGTCTCACGTTTGACCGTTCGTTTTATTCGGAGTCACCTAGTGCAG,16400 fluorescence intensity (a.u.)
11,CTTTGCATCTCTTCTTTTCTTTCTTTTTTTTTTCTTTTCTCGGAGTCACCTAGTGCAG,12100 fluorescence intensity (a.u.)
12,GCGGCGGTGGTTAGGGTTTGGGGCTCGTCGGCGTCGGCGACGGAGTCACCTAGTGCAG,10900 fluorescence intensity (a.u.)
13,TTATTTTGTGATTACTATCTCTCCGTTCATGTTTCTATCTCGGAGTCACCTAGTGCAG,16400 fluorescence intensity (a.u.)
14,ATACTCCCTTCGTTTCGAAATGTTTGACGCCGTTGACTTTCGGAGTCACCTAGTGCAG,14300 fluorescence intensity (a.u.)
15,CACCAAGCATGTCCATGACCTTGCACTCTTGGCTCACTCGCGGAGTCACCTAGTGCAG,8030 fluorescence intensity (a.u.)
16,TCTACAAACTTGGTCAAACTTAAAACAGTTTGACTTTGACCGGAGTCACCTAGTGCAG,14600 fluorescence intensity (a.u.)
17,ATCTTTTCCGCTGTTGCTGCTCCTCCTTTCTCGCTCTCGCCGGAGTCACCTAGTGCAG,9750 fluorescence intensity (a.u.)
18,TGATTTGCGCGAGGGTTTGGTTTGGTTTGGTTTGAGTCGACGGAGTCACCTAGTGCAG,19200 fluorescence intensity (a.u.)
19,AGCACATAGCTAGTTAGCCACATATTATTTGATCACTAAACGGAGTCACCTAGTGCAG,8980 fluorescence intensity (a.u.)
20,TGGGGTTCTTGTTTTTCTTTTCCGGGATCTTTGGGTGATGCGGAGTCACCTAGTGCAG,15900 fluorescence intensity (a.u.)
21,CTCCTCTTTGTGTGTAGACTGAAAAGGTGGAAAGTTTACCCGGAGTCACCTAGTGCAG,9750 fluorescence intensity (a.u.)

row,Sequence,binding signal
1,AAACATGTGCTAAAAAGTCAACGGTGTCAAATATTTCGAACGGAGTCACCTAGTGCAG,15600 fluorescence intensity (a.u.)
2,ATCTTATTAATTAATTCTTTGTGTTTCATATTATTCTAATCGGAGTCACCTAGTGCAG,10300 fluorescence intensity (a.u.)
3,TTTCATTGTTTCCGCAGACACGCTTTTCAAACTACTAAACCGGAGTCACCTAGTGCAG,8080 fluorescence intensity (a.u.)
4,TTGAGAGCTGGAGGCGCAGGCTGGGATCGGCGGAGCCATGCGGAGTCACCTAGTGCAG,63200 fluorescence intensity (a.u.)
5,CGGCGCGCCGTGATTGTGCCTGATTGGGGTGGGGTTGGGGCGGAGTCACCTAGTGCAG,25300 fluorescence intensity (a.u.)
6,AGAGTTTGGCATACTCCTACGTATCATTGTCGACCTTTAGCGGAGTCACCTAGTGCAG,8340 fluorescence intensity (a.u.)
7,CCCCGCCGTCCGCGCCGACCGCGACCTGCGCTACGCCGCCCGGAGTCACCTAGTGCAG,8450 fluorescence intensity (a.u.)
8,GTTTTTGTGCTTGGTGGTGGTGGTGGGTGATTTGCAGGGGCGGAGTCACCTAGTGCAG,31700 fluorescence intensity (a.u.)
9,TATATATATATATATATATAGATTTATTGACATCTATATGCGGAGTCACCTAGTGCAG,9230 fluorescence intensity (a.u.)
10,TATTATTATGATGGGTTTGTATATTAAAATTGTCAGTTTGCGGAGTCACCTAGTGCAG,8110 fluorescence intensity (a.u.)
11,CCTTGTCTGTACTCTCTCTACTTTCCACCTCTATCCGCCTCGGAGTCACCTAGTGCAG,9420 fluorescence intensity (a.u.)
12,GGAATTTCTCAGCTCACACGAGTCACGGACCCACCACCACCGGAGTCACCTAGTGCAG,8960 fluorescence intensity (a.u.)
13,TCTTGTGTACGTTGTGTGTTGTCATTGTGTGTCTGTCTTACGGAGTCACCTAGTGCAG,17200 fluorescence intensity (a.u.)
14,TGCACTAGTATGTATGACGTTGACTGTTTTTTTAAGGACGCGGAGTCACCTAGTGCAG,10200 fluorescence intensity (a.u.)
15,GGAGGCATGATGGCGGCATGGTGGAGGGTGGGGTGACGTGCGGAGTCACCTAGTGCAG,12000 fluorescence intensity (a.u.)
16,GGTTTCGTTCGCGAGGAGGAGAGATCTGGTTGGGGAGATGCGGAGTCACCTAGTGCAG,9660 fluorescence intensity (a.u.)
17,TTTTAATGTATGACGCTGTTGACTTTTTATCCAACGTTTGCGGAGTCACCTAGTGCAG,16400 fluorescence intensity (a.u.)
18,ACTTTGTCACTTGACTTATTCTCTGGCCGTGCGTATAAATCGGAGTCACCTAGTGCAG,8150 fluorescence intensity (a.u.)
19,GCGATGGGAGGTGGGCGACGCGAGGGAGAGGGGAGAGGGGCGGAGTCACCTAGTGCAG,18500 fluorescence intensity (a.u.)
20,CCAGTCAATTTCCCCACGTGCCATCTCGCTGCATCCGCCGCGGAGTCACCTAGTGCAG,10500 fluorescence intensity (a.u.)
21,GTTCTGACTGTTGTGTTGTGGGTGTTTGGTTTATGAGCAGCGGAGTCACCTAGTGCAG,8430 fluorescence intensity (a.u.)

row,Sequence,binding signal
1,CTGTTACTTCACAGTTATTTTTGTTGGGTGGGGACGTGGGCGGAGTCACCTAGTGCAG,12600 fluorescence intensity (a.u.)
2,TTTAAATGTATCATGTCATTGACTTTTTTATAATATTTGACGGAGTCACCTAGTGCAG,8120 fluorescence intensity (a.u.)
3,GCACATGTTTGACCATTCATCTTATAAGAAAAAACTTTTGCGGAGTCACCTAGTGCAG,8090 fluorescence intensity (a.u.)
4,TGGTGACTGGGTAGGTGGTGGTGGTGGTGCGCGGCGGCGGCGGAGTCACCTAGTGCAG,8620 fluorescence intensity (a.u.)
5,GTCAAACATCAACTTTTCCGTCACATCAAATGTTTGGACACGGAGTCACCTAGTGCAG,8670 fluorescence intensity (a.u.)
6,GGGAGCGGGTGGGAGTGGCCGGCGCGGAGGACGACGGCGGCGGAGTCACCTAGTGCAG,8280 fluorescence intensity (a.u.)
7,GCCGCTTGCCCTCGCAGCCGCTCCGCCTGCCTCCGCCCACCGGAGTCACCTAGTGCAG,10000 fluorescence intensity (a.u.)
8,TTACTTGTACTGTTTGACTATTCGTCTTATTCCAAAAAAACGGAGTCACCTAGTGCAG,8820 fluorescence intensity (a.u.)
9,CCGCCGCCGCTCGCCGCCGCATTGCGTTACTCGAGCTCGCCGGAGTCACCTAGTGCAG,8710 fluorescence intensity (a.u.)
10,GTTAGTGTGTGGTTTGTTGCGTGCAGTCAGGTGCACTCGGCGGAGTCACCTAGTGCAG,11000 fluorescence intensity (a.u.)
11,GGATTTTGACTTTTTACTTGCACTGTTTGACTATTCGTCTCGGAGTCACCTAGTGCAG,18600 fluorescence intensity (a.u.)
12,TTCGTGGTTTCGTTCAGCTTGATTTCGCTTGACACATCGACGGAGTCACCTAGTGCAG,9110 fluorescence intensity (a.u.)
13,ATGTTGTTTGTTATGATGCTGTTCTTTTGTTGTTGTTTACCGGAGTCACCTAGTGCAG,11700 fluorescence intensity (a.u.)
14,TTCAAAATATTTGACACCGTTGACTTTTTAGTACGTGTTTCGGAGTCACCTAGTGCAG,18200 fluorescence intensity (a.u.)
15,CTTTTTTCTCTGCGGGTTCTTCAATTATTCAGGGTTTCTTCGGAGTCACCTAGTGCAG,16800 fluorescence intensity (a.u.)
16,CGCCGGTACGTTTTCCCCGCCGCCGCCTTTCCGGCCGGCCCGGAGTCACCTAGTGCAG,8950 fluorescence intensity (a.u.)
17,GGTGGGCCGGGCTTTGCTTTTGCTTTAAACATTTGCGTGGCGGAGTCACCTAGTGCAG,8680 fluorescence intensity (a.u.)
18,ACATCCTTCTGGGTTGATTTTTTTCTATAGAGGGGTAGGTCGGAGTCACCTAGTGCAG,8590 fluorescence intensity (a.u.)
19,GGGCGGGTTTGGATTTTTATTTGGTTTTCCTATGGAGTCCCGGAGTCACCTAGTGCAG,17800 fluorescence intensity (a.u.)
20,CGTTTCTTGGCTGGTTTTCTTGGGCGGCGATCGATCGATGCGGAGTCACCTAGTGCAG,8140 fluorescence intensity (a.u.)
21,ACTTTTTAAAACATGTTTGACCGTTCATCTTATTCAAAAACGGAGTCACCTAGTGCAG,8410 fluorescence intensity (a.u.)

row,Sequence,binding signal
1,CGTTTTATTTTTGGTTGTTTTTCTGTTTGGGTTTTGATTTCGGAGTCACCTAGTGCAG,11300 fluorescence intensity (a.u.)
2,AATTCTTTTGTCGTATTATCCTATCTACTTCCACTTATAACGGAGTCACCTAGTGCAG,8560 fluorescence intensity (a.u.)
3,CTCTCACACCGTGCCATATCCCGAACATCCCTTGATCGAACGGAGTCACCTAGTGCAG,9530 fluorescence intensity (a.u.)
4,AGCTGGATTACCCTTTATACATTTTACTTTAATCTCTTTGCGGAGTCACCTAGTGCAG,10900 fluorescence intensity (a.u.)
5,CAGATGGTCTGGTGGTCGGCGGAGGTCCCGGCGCGCGCGTCGGAGTCACCTAGTGCAG,8360 fluorescence intensity (a.u.)
6,TATTCCTTTCATTGGGTTTGTGCGGGATGGCTGGTTGGTGCGGAGTCACCTAGTGCAG,18100 fluorescence intensity (a.u.)
7,CTGGCGAGCAGAGCAGGGGAGGGGAGGGGAGGGGATCGGGCGGAGTCACCTAGTGCAG,14200 fluorescence intensity (a.u.)
8,GCTAGCTGCTGTCTTGTGTTGTGTTGTGTTGTGTGGCATGCGGAGTCACCTAGTGCAG,8220 fluorescence intensity (a.u.)
9,ACTCACTTCAAAATTTTCACATCCTCTCTCATCATTTTTTCGGAGTCACCTAGTGCAG,11100 fluorescence intensity (a.u.)
10,ACCCCGTTCAACGCTCGCTTATATATATTCCCCTCTCGCACGGAGTCACCTAGTGCAG,8640 fluorescence intensity (a.u.)
11,AATCTGTTTTTTGCTTTTTTGCCCTTTTCACGGTTTTTCCCGGAGTCACCTAGTGCAG,10800 fluorescence intensity (a.u.)
12,CGATCTCAGCTGTCACTCACTATGTGGTTCATCTAACTGACGGAGTCACCTAGTGCAG,9510 fluorescence intensity (a.u.)
13,GATTTGGTCTGGTTTGGTTGGAGGTTAGCTCGCCTCTGATCGGAGTCACCTAGTGCAG,19400 fluorescence intensity (a.u.)
14,TCCCCGTTACCGAGCGCCGCCGCCTCCGCCTCCACCTCTACGGAGTCACCTAGTGCAG,10100 fluorescence intensity (a.u.)
15,GCACACGCTTCATGTTGACATTTTATCGAATCGTGTTCTGCGGAGTCACCTAGTGCAG,8350 fluorescence intensity (a.u.)
16,TCTCACTCTCGAGCCATCGTCTTCAGCTCGCTCATTACTGCGGAGTCACCTAGTGCAG,9030 fluorescence intensity (a.u.)
17,TAAACTTGCTCTGATGCGCCCACACGGGGCCACGGCGCGCCGGAGTCACCTAGTGCAG,9010 fluorescence intensity (a.u.)
18,TTTTTCTTTTCTCGCGTACAGCTGGACGCTTCGTTTGCTTCGGAGTCACCTAGTGCAG,11100 fluorescence intensity (a.u.)
19,ATTTTAGGGGAGGGTTTTACTTAGCAACTTTCATCTTATTCGGAGTCACCTAGTGCAG,15800 fluorescence intensity (a.u.)
20,CCTTCTCGGGCTTTGTTGTACGTATGCGTCTCGTGTTGGGCGGAGTCACCTAGTGCAG,8780 fluorescence intensity (a.u.)
21,AGCTGGCGGCTGGCGGGTGGTGGTGGTGGCTGGCGGCGGGCGGAGTCACCTAGTGCAG,13900 fluorescence intensity (a.u.)
